We go through nine compounds from ChEMBL document CHEMBL1157539, “Thousands of chemical starting points for antimalarial lead identification” (Nature, 2010).

Each structure is given as a SMILES string.

Broadly, the Inhibition is the relative decrease from the control value, in per cent. Higher therefore signals a response far below the control.

Holding throughout (type): functional
Test [1] relates to Plasmodium falciparum. The experiment in a line: GSK_TCMDC: Inhibition of Plasmodium falciparum 3D7 in whole red blood cells, using parasite LDH activity as an index of growth. Test compounds present at 2uM.
Test [2] has as its system Plasmodium falciparum. The experiment in a line: GSK_TCMDC: Inhibition of Plasmodium falciparum Dd2 in whole red blood cells, using parasite LDH activity as an index of growth. Test compounds present at 2uM.
Another test deals with HepG2. Briefly: GSK_TCMDC: Percent inhibition of human HepG2 cell line. Test compounds present at 10uM.

In the case of `COC(=O)c1cccc(CNCc2ccc(-c3cccc(-c4nc5cc(C(F)(F)F)ccc5[nH]4)c3)cc2)c1.O=C(O)C(F)(F)F`, the Inhibition in the test with Plasmodium falciparum [1] turned out to be 100%; with Plasmodium falciparum [2], 97%; in the test on HepG2 it was 5%.

Turning to `CN1CCN(c2cc(NC(=O)c3ccc(-c4ccc(C#N)cc4)cc3)ccc2Cl)CC1`, the values for the Inhibition in the test on Plasmodium falciparum [1], in the test on Plasmodium falciparum [2] and in the test on HepG2 were 100%, 94% and 29%, respectively.

For the compound `CN(C)c1cccc2c(S(=O)(=O)Nc3cccc(CCN4CCC(N5CCCCC5)CC4)c3)cccc12`, the Inhibition in the test on Plasmodium falciparum [1] was 98%; in the test with Plasmodium falciparum [2], 54%; with HepG2, 41%.

For the compound `CN1CCN(c2cc3c(cc2Cl)CCN3C(=O)Cc2ccc(Cl)c(NC(=O)Nc3cccc(C#N)c3)c2)CC1`, the Inhibition in the test on Plasmodium falciparum [1] is 99%; with Plasmodium falciparum [2] it was 40%; in the test on HepG2 it was 0%.

As to `CC(C)C[C@@H](C(=O)Nc1ccc(Cc2ccc(NC(=O)[C@H](CC(C)C)N(C)C(=O)OC(C)(C)C)cc2)cc1)N(C)C(=O)OC(C)(C)C`, the Inhibition in the test with Plasmodium falciparum [1] came to 92%; in the test on Plasmodium falciparum [2], 57%; with HepG2 it was 17%.

Take `CCn1c(-c2nonc2N)nc2c(-c3cccc(NC(=O)Nc4ccc(C#N)cc4)c3)ncc(OCCCN)c21.O=C(O)C(F)(F)F`: the Inhibition with Plasmodium falciparum [1] was 85%; with Plasmodium falciparum [2], 80%; with HepG2 it was 1%.

As to `CC(C)c1cc(C(=O)N[C@@H](Cc2ccccc2)[C@H](O)CNC2CCCCC2)cc(N2CCCC2=O)c1`, the Inhibition in the test with Plasmodium falciparum [1] was 100%; with Plasmodium falciparum [2], 98%; with HepG2, 0%.

On to `Cc1cc(C2CCN(CCCCNC(=O)c3ccc(NC(=O)c4ccc(Cl)cc4)cc3)CC2)c(C)cc1OC(C)C.Cl`, for which the Inhibition with Plasmodium falciparum [1] was determined as 100%; with Plasmodium falciparum [2] it was 92%; with HepG2, 22%.

With `CC(=O)Nc1ccc(CN(Cc2ccc(F)cc2)Cc2ccc3c(c2)OCO3)cc1`, the Inhibition came to 91% in the test on Plasmodium falciparum [1], 87% in the test on Plasmodium falciparum [2] and 3% in the test with HepG2.
